Test results taken from PubChem BioAssay (NCATS).
Values joined by “and” are separate entries in the source; they are usually repeats but may differ in a detail not shown here. Equal values may be shown once. Records with an inconclusive call do not appear. Some structures have more than one record in an assay (separate samples or runs), and their calls can disagree. Active and inactive are the calls of the source. Calls come from the whole dose curve; as a rule, active = well fitted curve in the direction sought with a large enough effect; inconclusive = small, poorly fitted or top-dose-only effect, or another doubt; inactive = no such curve, though single readings can be large; an effect the other way counts as inactive or inconclusive.

test: qHTS assay to identify small molecule inhibitors of chordoma cells - UCH-2 (AID 1259356); settings: UCH-2 chordoma viability, CellTiter-Glo ATP luminescence, 48 h; series mostly up to 46.1 µM; activity change, negative = inhibition: at the top concentration
% is set by controls: 0 for no effect and ±100 for the full control effect.

Structure (SMILES)	activity change, negative = inhibition
OCCN(CCO)c1nc(N2CCCCC2)c2nc(N(CCO)CCO)nc(N3CCCCC3)c2n1	0.916% (inactive)
NS(=O)(=O)c1cc2c(cc1Cl)NCNS2(=O)=O	14% (inactive)
COc1ccc2[nH]cc(CCNC(C)=O)c2c1	0.399% (inactive)
Cc1cc(C(C)(C)C)c(O)c(C)c1CC1=NCCN1	-3.03% (inactive)
CC12CC3CC(C)(C1)CC(N)(C3)C2	28% (inactive)
Cc1ccccc1N1C(=O)c2cc(S(N)(=O)=O)c(Cl)cc2NC1C (configuration not stated)	-6.17% (inactive)
CCC1(c2ccccc2)C(=O)NCNC1=O	5.61% (inactive)
Cn1c(=O)c2c(ncn2C)n(C)c1=O	-0.896% (inactive)
COc1cc2c(c(OC)c1OC)-c1ccc(OC)c(=O)cc1[C@@H](NC(C)=O)CC2	-22.9% (inactive)
COc1ccccc1N1CCN(CC(O)COc2cccc3ccccc23)CC1 (configuration not stated)	-14.4% (inactive)
CCCCc1oc2ccccc2c1C(=O)c1cc(I)c(OCCN(CC)CC)c(I)c1	2.82% (inactive)
CN(C)CCOC(c1ccccc1)c1ccccc1	17.5% (inactive)
Clc1ccc2c(c1)C(N1CCNCC1)=Nc1ccccc1O2	5.2% (inactive)
Cc1cc(C(C)(C)C)cc(C)c1CC1=NCCN1	-1.04% [at 20.6 µM] (inactive)
CN(Cc1cnc2nc(N)nc(N)c2n1)c1ccc(C(=O)N[C@@H](CCC(=O)O)C(=O)O)cc1	5.68% (inactive)
CN1CCN(C2=Nc3cc(Cl)ccc3Nc3ccccc32)CC1	5.2% (inactive)
COC(=O)Nc1nc2ccc(C(=O)c3cccs3)cc2[nH]1	-23.1% (inactive)
CC(CCc1ccc(O)cc1)NCCc1ccc(O)c(O)c1 (configuration not stated)	28.2% (inactive)
COc1cc2nc(N(C)CCCNC(=O)C3CCCO3)nc(N)c2cc1OC (configuration not stated)	6.56% [at 20.6 µM] (inactive)
CN1CCC(=C2c3ccccc3C=Cc3ccccc32)CC1	13.9% (inactive)
Clc1ccc2nsnc2c1NC1=NCCN1	5.43% (inactive)
CN(C)CCCN1c2ccccc2CCc2ccc(Cl)cc21	4.13% (inactive)
CN(C)C(=O)C(CCN1CCC(O)(c2ccc(Cl)cc2)CC1)(c1ccccc1)c1ccccc1	12.6% (inactive)
CC#C[C@]1(O)CC[C@H]2[C@@H]3CCC4=CC(=O)CCC4=C3[C@@H](c3ccc(N(C)C)cc3)C[C@@]21C	-0.533% (inactive)

test: P-glycoprotein substrates identified in KB-8-5-11 adenocarcinoma cell line, qHTS therapeutic library screen (AID 1346987); settings: KB-8-5-11 (P-gp overexpressing) viability, CellTiter-Glo, 72 h; series mostly up to 44.5 µM; activity change, negative = cytotoxicity: at the top concentration; note: nearly all actives have a fitted effect of over 65% in size; note: potency is the fitted concentration of half-maximal effect
Outline: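 P-gp-mediated resistance screen: KB-8-5-11 cells treated 72 h with compounds in dose-response. CellTiter-Glo viability.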

Structure (SMILES)	Potency	activity change, negative = cytotoxicity	outcome
NS(=O)(=O)c1cc2c(cc1Cl)NCNS2(=O)=O	inactive	–	–
COc1cc2nc(N3CCN(C(=O)c4ccco4)CC3)nc(N)c2cc1OC	–	-20.8% (inactive)	–
COc1ccc2[nH]cc(CCNC(C)=O)c2c1	inactive	–	–
OCCN1CCN(CCCN2c3ccccc3Sc3ccc(C(F)(F)F)cc32)CC1	16.6 µM (active) and 18.4 µM (active)	–	–
COc1ccc(CCN(C)CCCC(C#N)(c2ccc(OC)c(OC)c2)C(C)C)cc1OC (configuration not stated)	20.6 µM (active)	–	–
Cc1cc(C(C)(C)C)c(O)c(C)c1CC1=NCCN1	inactive	–	–
CN1C2CCC1CC(OC(=O)C(CO)c1ccccc1)C2 (configuration not stated)	–	9.97% (inactive)	–
Nc1ccn([C@H]2CC[C@@H](CO)O2)c(=O)n1	inactive	–	–
Cc1ccccc1N1C(=O)c2cc(S(N)(=O)=O)c(Cl)cc2NC1C (configuration not stated)	inactive	–	–
CCC1(c2ccccc2)C(=O)NCNC1=O	–	–	inactive
Cn1c(=O)c2c(ncn2C)n(C)c1=O	–	7.39% (inactive)	–
COc1cc2c(c(OC)c1OC)-c1ccc(OC)c(=O)cc1[C@@H](NC(C)=O)CC2	23.1 µM (active) and 132 nM (active)	–	–
CCCCc1oc2ccccc2c1C(=O)c1cc(I)c(OCCN(CC)CC)c(I)c1	–	-29.6% (inactive)	–
CCN1CCCC1CNC(=O)c1cc(S(=O)(=O)CC)c(N)cc1OC (configuration not stated)	–	–	inactive
CN1CCN(CCCN2c3ccccc3Sc3ccc(Cl)cc32)CC1	23.5 µM (active)	–	–
CC[C@@]1(O)C(=O)OCc2c1cc1n(c2=O)Cc2cc3c(CN(C)C)c(O)ccc3nc2-1	5.9 µM (active) and 8.2 µM (active)	–	–
CN(C)CCOC(c1ccccc1)c1ccccc1	inactive	–	–
Clc1ccc2c(c1)C(N1CCNCC1)=Nc1ccccc1O2	inactive and 20.6 µM (active)	–	–
Cc1cc(C(C)(C)C)cc(C)c1CC1=NCCN1	inactive	–	–
CN(Cc1cnc2nc(N)nc(N)c2n1)c1ccc(C(=O)N[C@@H](CCC(=O)O)C(=O)O)cc1	10.3 nM (active) and 37.2 nM (active)	–	–
COC(=O)Nc1nc2ccc(C(=O)c3cccs3)cc2[nH]1	6.6 nM (active) and 326 nM (active)	–	–
COc1cc2nc(N(C)CCCNC(=O)C3CCCO3)nc(N)c2cc1OC (configuration not stated)	inactive	–	–
O=C1c2c(O)ccc(O)c2C(=O)c2c(NCCNCCO)ccc(NCCNCCO)c21	5.26 µM (active)	–	–
Clc1ccc2nsnc2c1NC1=NCCN1	inactive	–	–
CN(C)CCCN1c2ccccc2CCc2ccc(Cl)cc21	20.9 µM (active)	–	–
CN(C)C(=O)C(CCN1CCC(O)(c2ccc(Cl)cc2)CC1)(c1ccccc1)c1ccccc1	18.7 µM (active)	–	–
CC#C[C@]1(O)CC[C@H]2[C@@H]3CCC4=CC(=O)CCC4=C3[C@@H](c3ccc(N(C)C)cc3)C[C@@]21C	23.1 µM (active)	–	–
COc1ccc2c(c1)c(CC(=O)O)c(C)n2C(=O)c1ccc(Cl)cc1	inactive	–	–
